# Measured values: the supplement of paper PMC4466140
# Key:
# Assay in all cases: SPOT peptide array binding signal intensity (averaged, normalized) (arbitrary units (background-subtracted, floor 0; scale differs between SH3 domains)); higher = stronger binding of the SH3 domain to the peptide
# AgAbp1 = biological target: AgAbp1
# Method in brief: (§1)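 Spot intensities were captured after detection with anti-GST antibody, an HRP-linked anti-mouse secondary and luminol, and quantified with Genespotter. The probes were GST-fused SH3 domains from four yeast species, produced in E. coli BL21(DE3), purified on glutathione Sepharose and incubated at 10 μg/ml overnight at 4°C on cellulose-bound synthetic 15-mer peptides with cysteines replaced by serines. Binding signal is the normalized, background-subtracted spot intensity averaged over replicates, and its arbitrary units differ between domains.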
# AgBbc1 = biological target: AgBbc1
# Method in brief: as §1
# AgBem1-D1 = biological target: AgBem1-D1
# Method in brief: as §1
# AgBzz1-D1 = biological target: AgBzz1-D1
# Method in brief: as §1
# AgBzz1-D2 = biological target: AgBzz1-D2
# Method in brief: as §1
# AgCyk3 = biological target: AgCyk3
# Method in brief: as §1
# AgFus1 = biological target: AgFus1
# Method in brief: as §1
# AgHof1 = biological target: AgHof1
# Method in brief: as §1
# AgHse1 = biological target: AgHse1
# Method in brief: as §1
# AgLsb1 = biological target: AgLsb1
# Method in brief: as §1
# AgLsb4 = biological target: AgLsb4
# Method in brief: as §1
# AgMyo5 = biological target: AgMyo5
# Method in brief: as §1
# AgNbp2 = biological target: AgNbp2
# Method in brief: as §1
# AgRvs167 = biological target: AgRvs167
# Method in brief: as §1
# AgSho1 = biological target: AgSho1
# Method in brief: as §1
# AgSla1-D1-D2 = biological target: AgSla1-D1-D2
# Method in brief: as §1
# AgSla1-D3 = biological target: AgSla1-D3
# Method in brief: as §1
# CaAbp1-D1 = biological target: CaAbp1-D1
# Method in brief: as §1
# CaAbp1-D2 = biological target: CaAbp1-D2
# Method in brief: as §1
# CaBbc1 = biological target: CaBbc1
# Method in brief: as §1
# CaBem1-D1 = biological target: CaBem1-D1
# Method in brief: as §1
# CaBzz1-D1 = biological target: CaBzz1-D1
# Method in brief: as §1
# CaBzz1-D2 = biological target: CaBzz1-D2
# Method in brief: as §1
# CaCyk3 = biological target: CaCyk3
# Method in brief: as §1
# CaFus1 = biological target: CaFus1
# Method in brief: as §1
# CaHof1 = biological target: CaHof1
# Method in brief: as §1
# CaHse1 = biological target: CaHse1
# Method in brief: as §1
# CaLsb1 = biological target: CaLsb1
# Method in brief: as §1
# CaLsb4 = biological target: CaLsb4
# Method in brief: as §1
# CaMyo5 = biological target: CaMyo5
# Method in brief: as §1
# SpBzz1-D2 = biological target: SpBzz1-D2
# Method in brief: as §1
# SpCyk3 = biological target: SpCyk3
# Method in brief: as §1
# SpHof1 = biological target: SpHof1
# Method in brief: as §1
# SpHof1-2 = biological target: SpHof1-2
# Method in brief: as §1
# SpHof1-3 = biological target: SpHof1-3
# Method in brief: as §1
# SpHse1 = biological target: SpHse1
# Method in brief: as §1
# SpLsb1 = biological target: SpLsb1
# Method in brief: as §1
# SpLsb4 = biological target: SpLsb4
# Method in brief: as §1
# SpMyo1 = biological target: SpMyo1
# Method in brief: as §1
# SpNbp2 = biological target: SpNbp2
# Method in brief: as §1
# SpPex13 = biological target: SpPex13
# Method in brief: as §1
# SpRvs167 = biological target: SpRvs167
# Method in brief: as §1
# SpSla1-D1-D2 = biological target: SpSla1-D1-D2
# Method in brief: as §1
# SpSla1-D3 = biological target: SpSla1-D3
# Method in brief: as §1
# CaNbp2 = biological target: CaNbp2
# Method in brief: as §1
# CaRvs167 = biological target: CaRvs167
# Method in brief: as §1
# CaRvs167-3 = biological target: CaRvs167-3
# Method in brief: as §1
# CaSho1 = biological target: CaSho1
# Method in brief: as §1
# CaSla1-D1-D2 = biological target: CaSla1-D1-D2
# Method in brief: as §1
# CaSla1-D3 = biological target: CaSla1-D3
# Method in brief: as §1
# ScAbp1 = biological target: ScAbp1
# Method in brief: as §1
# ScBbc1 = biological target: ScBbc1
# Method in brief: as §1
# ScBem1-D1 = biological target: ScBem1-D1
# Method in brief: as §1
# ScBzz1-D1 = biological target: ScBzz1-D1
# Method in brief: as §1
# ScBzz1-D2 = biological target: ScBzz1-D2
# Method in brief: as §1
# ScCyk3 = biological target: ScCyk3
# Method in brief: as §1
# ScFus1 = biological target: ScFus1
# Method in brief: as §1
# ScHof1 = biological target: ScHof1
# Method in brief: as §1
# ScHse1 = biological target: ScHse1
# Method in brief: as §1
# ScLsb1 = biological target: ScLsb1
# Method in brief: as §1
# ScLsb2 = biological target: ScLsb2
# Method in brief: as §1
# ScLsb3 = biological target: ScLsb3
# Method in brief: as §1
# ScLsb4 = biological target: ScLsb4
# Method in brief: as §1
# ScMyo3 = biological target: ScMyo3
# Method in brief: as §1
# ScMyo5 = biological target: ScMyo5
# Method in brief: as §1
# ScNbp2 = biological target: ScNbp2
# Method in brief: as §1
# ScPex13 = biological target: ScPex13
# Method in brief: as §1
# ScRvs167 = biological target: ScRvs167
# Method in brief: as §1
# ScSho1 = biological target: ScSho1
# Method in brief: as §1
# ScSla1-D1-D2 = biological target: ScSla1-D1-D2
# Method in brief: as §1
# ScSla1-D3 = biological target: ScSla1-D3
# Method in brief: as §1
# SpAbp1-D1 = biological target: SpAbp1-D1
# Method in brief: as §1
# SpBbc1 = biological target: SpBbc1
# Method in brief: as §1
# SpBzz1-D1 = biological target: SpBzz1-D1
# Method in brief: as §1
binder,measurement,setting,value
GERSRPLVISILSSA,SPOT peptide array binding signal intensity,AgAbp1,≤ 0
same,SPOT peptide array binding signal intensity,AgBbc1,14.8
same,SPOT peptide array binding signal intensity,AgBem1-D1,73
same,SPOT peptide array binding signal intensity,AgBzz1-D1,90
same,SPOT peptide array binding signal intensity,AgBzz1-D2,106
same,SPOT peptide array binding signal intensity,AgCyk3,14
same,SPOT peptide array binding signal intensity,AgFus1,1940
same,SPOT peptide array binding signal intensity,AgHof1,14.8
same,SPOT peptide array binding signal intensity,AgHse1,106
same,SPOT peptide array binding signal intensity,AgLsb1,≤ 0
same,SPOT peptide array binding signal intensity,AgLsb4,262
same,SPOT peptide array binding signal intensity,AgMyo5,≤ 0
same,SPOT peptide array binding signal intensity,AgNbp2,25
same,SPOT peptide array binding signal intensity,AgRvs167,3.67
same,SPOT peptide array binding signal intensity,AgSho1,120
same,SPOT peptide array binding signal intensity,AgSla1-D1-D2,11
same,SPOT peptide array binding signal intensity,AgSla1-D3,5
same,SPOT peptide array binding signal intensity,CaAbp1-D1,43
same,SPOT peptide array binding signal intensity,CaAbp1-D2,2
same,SPOT peptide array binding signal intensity,CaBbc1,55.2
same,SPOT peptide array binding signal intensity,CaBem1-D1,28.5
same,SPOT peptide array binding signal intensity,CaBzz1-D1,268
same,SPOT peptide array binding signal intensity,CaBzz1-D2,175
same,SPOT peptide array binding signal intensity,CaCyk3,37
same,SPOT peptide array binding signal intensity,CaFus1,3880
same,SPOT peptide array binding signal intensity,CaHof1,≤ 0
same,SPOT peptide array binding signal intensity,CaHse1,10.5
same,SPOT peptide array binding signal intensity,CaLsb1,0.5
same,SPOT peptide array binding signal intensity,CaLsb4,≤ 0
same,SPOT peptide array binding signal intensity,CaMyo5,24
NAGIRPKFILALNDE,SPOT peptide array binding signal intensity,SpBzz1-D2,≤ 0
same,SPOT peptide array binding signal intensity,SpCyk3,2
same,SPOT peptide array binding signal intensity,SpHof1,28.8
same,SPOT peptide array binding signal intensity,SpHof1-2,19
same,SPOT peptide array binding signal intensity,SpHof1-3,214
same,SPOT peptide array binding signal intensity,SpHse1,481
same,SPOT peptide array binding signal intensity,SpLsb1,≤ 0
same,SPOT peptide array binding signal intensity,SpLsb4,≤ 0
same,SPOT peptide array binding signal intensity,SpMyo1,≤ 0
same,SPOT peptide array binding signal intensity,SpNbp2,16.5
same,SPOT peptide array binding signal intensity,SpPex13,4
same,SPOT peptide array binding signal intensity,SpRvs167,3.5
same,SPOT peptide array binding signal intensity,SpSla1-D1-D2,4
same,SPOT peptide array binding signal intensity,SpSla1-D3,≤ 0
RLSFFFPLDPAYIRN,SPOT peptide array binding signal intensity,AgAbp1,≤ 0
same,SPOT peptide array binding signal intensity,AgBbc1,2.25
same,SPOT peptide array binding signal intensity,AgBem1-D1,121
same,SPOT peptide array binding signal intensity,AgBzz1-D1,27
same,SPOT peptide array binding signal intensity,AgBzz1-D2,72.5
same,SPOT peptide array binding signal intensity,AgCyk3,7
same,SPOT peptide array binding signal intensity,AgFus1,854
same,SPOT peptide array binding signal intensity,AgHof1,34
same,SPOT peptide array binding signal intensity,AgHse1,1180
same,SPOT peptide array binding signal intensity,AgLsb1,1.5
same,SPOT peptide array binding signal intensity,AgLsb4,152
same,SPOT peptide array binding signal intensity,AgMyo5,1.5
same,SPOT peptide array binding signal intensity,AgNbp2,34
same,SPOT peptide array binding signal intensity,AgRvs167,4
same,SPOT peptide array binding signal intensity,AgSho1,50
same,SPOT peptide array binding signal intensity,AgSla1-D1-D2,37
same,SPOT peptide array binding signal intensity,AgSla1-D3,8.5
same,SPOT peptide array binding signal intensity,CaAbp1-D1,2
same,SPOT peptide array binding signal intensity,CaAbp1-D2,≤ 0
same,SPOT peptide array binding signal intensity,CaBbc1,≤ 0
same,SPOT peptide array binding signal intensity,CaBem1-D1,24
same,SPOT peptide array binding signal intensity,CaBzz1-D1,32.5
same,SPOT peptide array binding signal intensity,CaBzz1-D2,43
same,SPOT peptide array binding signal intensity,CaCyk3,3
same,SPOT peptide array binding signal intensity,CaFus1,2490
same,SPOT peptide array binding signal intensity,CaHof1,0.5
same,SPOT peptide array binding signal intensity,CaHse1,134
same,SPOT peptide array binding signal intensity,CaLsb1,1.5
same,SPOT peptide array binding signal intensity,CaLsb4,45.5
same,SPOT peptide array binding signal intensity,CaMyo5,187
same,SPOT peptide array binding signal intensity,CaNbp2,474
same,SPOT peptide array binding signal intensity,CaRvs167,57.8
same,SPOT peptide array binding signal intensity,CaRvs167-3,238
same,SPOT peptide array binding signal intensity,CaSho1,1050
same,SPOT peptide array binding signal intensity,CaSla1-D1-D2,≤ 0
same,SPOT peptide array binding signal intensity,CaSla1-D3,35.8
same,SPOT peptide array binding signal intensity,ScAbp1,2
same,SPOT peptide array binding signal intensity,ScBbc1,≤ 0
same,SPOT peptide array binding signal intensity,ScBem1-D1,17
same,SPOT peptide array binding signal intensity,ScBzz1-D1,42
same,SPOT peptide array binding signal intensity,ScBzz1-D2,79
same,SPOT peptide array binding signal intensity,ScCyk3,282
same,SPOT peptide array binding signal intensity,ScFus1,627
same,SPOT peptide array binding signal intensity,ScHof1,2
same,SPOT peptide array binding signal intensity,ScHse1,1380
same,SPOT peptide array binding signal intensity,ScLsb1,0.5
same,SPOT peptide array binding signal intensity,ScLsb2,≤ 0
same,SPOT peptide array binding signal intensity,ScLsb3,48
same,SPOT peptide array binding signal intensity,ScLsb4,9
same,SPOT peptide array binding signal intensity,ScMyo3,9.5
same,SPOT peptide array binding signal intensity,ScMyo5,5
same,SPOT peptide array binding signal intensity,ScNbp2,84.5
same,SPOT peptide array binding signal intensity,ScPex13,6.25
same,SPOT peptide array binding signal intensity,ScRvs167,7.67
same,SPOT peptide array binding signal intensity,ScSho1,738
same,SPOT peptide array binding signal intensity,ScSla1-D1-D2,13
same,SPOT peptide array binding signal intensity,ScSla1-D3,37.5
same,SPOT peptide array binding signal intensity,SpAbp1-D1,1
same,SPOT peptide array binding signal intensity,SpBbc1,0.5
same,SPOT peptide array binding signal intensity,SpBzz1-D1,121
same,SPOT peptide array binding signal intensity,SpBzz1-D2,2
same,SPOT peptide array binding signal intensity,SpCyk3,24
same,SPOT peptide array binding signal intensity,SpHof1,130
same,SPOT peptide array binding signal intensity,SpHof1-2,45
same,SPOT peptide array binding signal intensity,SpHof1-3,389
same,SPOT peptide array binding signal intensity,SpHse1,1620
same,SPOT peptide array binding signal intensity,SpLsb1,≤ 0
same,SPOT peptide array binding signal intensity,SpLsb4,15
same,SPOT peptide array binding signal intensity,SpMyo1,17.8
same,SPOT peptide array binding signal intensity,SpNbp2,69.5
same,SPOT peptide array binding signal intensity,SpPex13,23.5
same,SPOT peptide array binding signal intensity,SpRvs167,11.2
same,SPOT peptide array binding signal intensity,SpSla1-D1-D2,6
same,SPOT peptide array binding signal intensity,SpSla1-D3,32
